Measured values: PubChem BioAssay AID1159580 (chemical genetic matrix, 2015)
The campaign covered roughly 5,500 compounds. About 2,000 (36%) were called active. Another 18% or so got no clear call; they are omitted. Cut-off read from the data, not from the text of the source: active = normalized growth mostly below about 0.91 (no sharp cut-off); inconclusive = no clear call, values can overlap the other calls; inactive = mostly above about 0.92. The list shows a part of the results.

Assay: chemical genetic growth profiling, strain panel (AID 1159580);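 note: tested at 20 µM; growth read once vehicle control cultures reached saturation at 30 °C; 1 = growth at the plate median or of vehicle wells; lower values mean less growth of the strain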
Conditions: growth OD

Measured: normalized growth

Oc1ccc(Cl)cc1
inactive: S. cerevisiae deletion strains, locus YJR075W, strain HOC1, active compounds read low 0.993 | S. cerevisiae deletion strains, locus YKL009W, strain mrt4, active compounds read low 0.972 | S. cerevisiae deletion strains, locus YKL068W, active compounds read low 0.985 | S. cerevisiae deletion strains, locus YKL085W, strain MDH1 (second series), active compounds read low 0.978 | S. cerevisiae deletion strains, locus YKL085W, strain MDH1, active compounds read low 0.978 | S. cerevisiae deletion strains, locus YKL160W, strain elf1, active compounds read low 1.03 | S. cerevisiae deletion strains, locus YKL190W, strain CNB1, active compounds read low 0.993 | S. cerevisiae deletion strains, locus YKR001C, strain vps1, active compounds read low 0.996 | S. cerevisiae deletion strains, locus YKR026C, strain gcn3, active compounds read low 1.02 | S. cerevisiae deletion strains, locus YKR091W, strain srl3, active compounds read low 1.01 | S. cerevisiae deletion strains, locus YLL001W, strain dnm1, active compounds read low 1.02 | S. cerevisiae deletion strains, locus YLL026W, active compounds read low 1.02 | S. cerevisiae deletion strains, locus YLL041C, strain sdh2, active compounds read low 1.01 | S. cerevisiae deletion strains, locus YLR027C, strain aat2, active compounds read low 0.999 | S. cerevisiae deletion strains, locus YLR039C, strain RIC1, active compounds read low 0.983 | S. cerevisiae deletion strains, locus YLR058C, strain SHM2, active compounds read low 0.989 | S. cerevisiae deletion strains, locus YLR102C, strain apc9, active compounds read low 0.976 | S. cerevisiae deletion strains, locus YLR113W, strain HOG1, active compounds read low 1 | S. cerevisiae deletion strains, locus YLR221C, strain rsa3, active compounds read low 1.01 | S. cerevisiae deletion strains, locus YLR258W, strain gsy2, active compounds read low 1 | S. cerevisiae deletion strains, locus YLR262C, strain YPT6 (second series), active compounds read low 1.02 | S. cerevisiae deletion strains, locus YLR262C, strain YPT6, active compounds read low 0.986 | S. cerevisiae deletion strains, locus YLR268W, strain sec22, active compounds read low 0.93 | S. cerevisiae deletion strains, locus YLR320W, strain mms22, active compounds read low 1.03 | S. cerevisiae deletion strains, locus YLR330W, strain CHS5, active compounds read low 0.99 | S. cerevisiae deletion strains, locus YLR342W, strain FKS1 (second series), active compounds read low 0.995 | S. cerevisiae deletion strains, locus YLR342W, strain FKS1, active compounds read low 1.01 | S. cerevisiae deletion strains, locus YLR357W, strain rsc2, active compounds read low 1.04 | S. cerevisiae deletion strains, locus YLR370C, strain arc18, active compounds read low 1.01 | S. cerevisiae deletion strains, locus YLR371W, strain rom2, active compounds read low 0.962 | S. cerevisiae deletion strains, locus YLR384C, strain iki3, active compounds read low 1.01 | S. cerevisiae deletion strains, locus YLR418C, strain cdc73, active compounds read low 0.986 | S. cerevisiae deletion strains, locus YML016C, strain PPZ1, active compounds read low 0.99 | S. cerevisiae deletion strains, locus YML032C, strain rad52, active compounds read low 0.963 | S. cerevisiae deletion strains, locus YML120C, strain ndi1, active compounds read low 1.01 | S. cerevisiae deletion strains, locus YML124C, strain tub3, active compounds read low 0.975 | S. cerevisiae deletion strains, locus YMR058W, strain fet3, active compounds read low 1.01 | S. cerevisiae deletion strains, locus YMR078C, strain ctf18, active compounds read low 0.968 | S. cerevisiae deletion strains, locus YMR125W, strain sto1, active compounds read low 1.01 | S. cerevisiae deletion strains, locus YMR129W, active compounds read low 1.01 | S. cerevisiae deletion strains, locus YMR205C, strain PFK2, active compounds read low 1.03 | S. cerevisiae deletion strains, locus YMR223W, strain ubp8, active compounds read low 1 | S. cerevisiae deletion strains, locus YMR231W, strain pep5, active compounds read low 1.01 | S. cerevisiae deletion strains, locus YMR307W, strain GAS1, active compounds read low 1 | S. cerevisiae deletion strains, locus YNL067W, strain RPL9B, active compounds read low 0.996 | S. cerevisiae deletion strains, locus YNL071W, strain lat1, active compounds read low 1.01 | S. cerevisiae deletion strains, locus YNL128W, strain TEP1, active compounds read low 0.978 | S. cerevisiae deletion strains, locus YNL153C, strain GIM3, active compounds read low 1 | S. cerevisiae deletion strains, locus YNL183C, strain NPR1, active compounds read low 0.941 | S. cerevisiae deletion strains, locus YNL209W, strain ssb2, active compounds read low 1 | S. cerevisiae deletion strains, locus YNL233W, strain BNI4, active compounds read low 0.988 | S. cerevisiae deletion strains, locus YNL248C, strain rpa49, active compounds read low 1 | S. cerevisiae deletion strains, locus YNL250W, strain rad50, active compounds read low 0.97 | S. cerevisiae deletion strains, locus YNL271C, strain bni1, active compounds read low 0.975 | S. cerevisiae deletion strains, locus YNL298W, strain CLA4, active compounds read low 0.971 | S. cerevisiae deletion strains, locus YNL307C, strain MCK1, active compounds read low 0.968 | S. cerevisiae deletion strains, locus YNL322C, strain KRE1 (second series), active compounds read low 1.02 | S. cerevisiae deletion strains, locus YNL322C, strain KRE1, active compounds read low 0.992 | S. cerevisiae deletion strains, locus YNR049C, strain mso1, active compounds read low 1.01 | S. cerevisiae deletion strains, locus YNR052C, strain pop2, active compounds read low 0.973 | S. cerevisiae deletion strains, locus YOL006C, strain TOP1, active compounds read low 1.03 | S. cerevisiae deletion strains, locus YOL012C, strain htz1 0.904 | S. cerevisiae deletion strains, locus YOL147C, strain pex11, active compounds read low 0.986 | S. cerevisiae deletion strains, locus YOR001W, strain rrp6, active compounds read low 0.972 | S. cerevisiae deletion strains, locus YOR061W, strain CKA2, active compounds read low 0.98 | S. cerevisiae deletion strains, locus YOR069W, strain VPS5, active compounds read low 0.989 | S. cerevisiae deletion strains, locus YOR070C, strain gyp1, active compounds read low 1 | S. cerevisiae deletion strains, locus YOR080W, strain dia2, active compounds read low 1.01 | S. cerevisiae deletion strains, locus YOR083W, strain WHI5, active compounds read low 1.02 | S. cerevisiae deletion strains, locus YOR106W, strain vam3, active compounds read low 1.02 | S. cerevisiae deletion strains, locus YOR136W, strain idh2, active compounds read low 0.98 | S. cerevisiae deletion strains, locus YOR144C, strain elg1, active compounds read low 0.978 | S. cerevisiae deletion strains, locus YOR184W, strain ser1, active compounds read low 0.961 | S. cerevisiae deletion strains, locus YOR231W, strain MKK1, active compounds read low 0.979 | S. cerevisiae deletion strains, locus YOR265W, strain rbl2, active compounds read low 1.02 | S. cerevisiae deletion strains, locus YOR270C, strain vph1, active compounds read low 1.02 | S. cerevisiae deletion strains, locus YOR290C, strain snf2, active compounds read low 0.999 | S. cerevisiae deletion strains, locus YOR316C, strain cot1, active compounds read low 0.974 | S. cerevisiae deletion strains, locus YPL051W, strain arl3, active compounds read low 1.01 | S. cerevisiae deletion strains, locus YPL078C, strain atp4, active compounds read low 1.01 | S. cerevisiae deletion strains, locus YPL106C, strain sse1, active compounds read low 1.04 | S. cerevisiae deletion strains, locus YPL240C, strain hsp82, active compounds read low 1.01 | S. cerevisiae deletion strains, locus YPL241C, strain CIN2, active compounds read low 0.997 | S. cerevisiae deletion strains, locus YPL256C, strain CLN2, active compounds read low 0.978 | S. cerevisiae deletion strains, locus YPR119W, strain clb2, active compounds read low 0.98 | S. cerevisiae deletion strains, locus YPR141C, strain kar3, active compounds read low 0.976 | S. cerevisiae deletion strains, locus YPR163C, strain tif3, active compounds read low 0.983 | S. cerevisiae deletion strains, locus YPR167C, strain met16, active compounds read low 0.974 | S. cerevisiae deletion strains, strain wtn01, active compounds read low 0.971 | S. cerevisiae strains, strain wild type, active compounds read low 0.995
